Screens as filed in PubChem.
Shiga inhibitor – blocks Shiga toxin action in Vero cells; Vero cells, Shiga toxin protein synthesis inhibition reporter; inhibition, % at 38.7 µM; hit rate 9.2% among 290,000; AID 2315; in the data active means inhibition mostly above about 28%, no sharp cut-off; inactive means mostly below about 43%; further: 0% is about no effect
Pf growth 96h – P. falciparum growth inhibition at 96 hour, primary screen for plastid delayed-death inhibitors; Potency, µM (series often up to 28.7 µM), without a hit: top-dose activity change, negative = inhibition, actives largely listed as inhibitors; P. falciparum luciferase reporter growth, 96 h; hit rate 6.9% among 320,000; AID 504834; further: potency means the concentration at half of the fitted maximal effect; on the % scale 0 is the no-effect control and ±100 the full control effect
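Plates of compound plus infected erythrocytes (2% hematocrit, 0.05% parasitemia final) incubate 96 hours, 37 C, 5% CO2. Detection reagent added; reduced luminescence from the parasites' luciferase reporter flags inhibition.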
Pf growth 48h – P. falciparum growth inhibition at 48 hours (one generation). P. falciparum luciferase growth in erythrocytes, 48 h. Potency, µM (series often up to 28.7 µM), for inactives: at the top dose activity change, negative = inhibition, hits mostly inhibitors. hit rate 5.9% among 310,000; further: potency means the concentration at half of the fitted maximal effect; on the % scale 0 is the no-effect control and ±100 the full control effect
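Compounds are pin-transferred into medium, infected erythrocytes (2% hematocrit, 0.1% parasitemia final) are added, and plates sit one parasite generation at 37 C in 5% CO2. Detection reagent is then added and luminescence measured.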
AMA1-RON2 inh – disrupts binding of P. falciparum AMA1 to RON2 | AlphaScreen AMA1-biotinylated RON2 peptide binding | Potency, µM (series often up to 58.2 µM), inactives show at the top dose activity change, negative = inhibition, most hits filed as inhibitors | hit rate 0.2% among 360,000;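 further: potency means the concentration at half of the fitted maximal effect; 0% = vehicle wells and -100% = peptide control; nearly all actives have a fitted effect of over 45% in size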
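AMA1 (3D7) with his tag at 25 nM final met compounds first, then biotinylated RON2 peptide at 25 nM; detection used donor plus acceptor beads, 10 µg/mL apiece, read by AlphaScreen after 30 min at room temperature.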
Cycloheximide cs – affects cycloheximide protein synthesis inhibition readout, counter-screen; cell reporter, cycloheximide protein synthesis inhibition counterscreen; max response, %; hit rate 12% among 300,000; AID 2314; in the data active means max response mostly above about 13%, no sharp cut-off; inactive means mostly below about 14%; further: read at 38.3 µM for the half of the compounds with a filed dose; 0% is about no effect
SARS PLP yeast – blocks SARS-CoV papain-like protease in a yeast assay; S. cerevisiae expressing SARS-CoV PLpro, growth rescue; Potency, µM (doses to about 32.9 µM), for inactives: top-dose activity, positive = growth rescue, actives largely listed as activators; hit rate 0.19% among 330,000; calls by dose curve; further: potency means the concentration at half of the fitted maximal effect; 0% is about no effect; nearly all actives have a fitted effect of over 55% in size
* marks the source's active call; other numbers are inactive results. The list is not random: actives were taken first. Their share in the collection is about 19%. Unless noted, the call rests on the fitted dose curve; in most records, active means well fitted curve in the direction sought with a large enough effect; inconclusive means small, poorly fitted or top-dose-only effect, or another doubt; inactive means no such curve, though single readings can be large; an effect the other way counts as inactive or inconclusive.

For COc1ccc([C@@H]2[C@@H]3C(=O)N(C(C)(C)C)C(=O)[C@@H]3[C@]3(C)C(=O)N(c4cccc(Br)c4)C(=O)N23)cc1 the results were Shiga inhibitor -6, Pf growth 96h inconclusive, Pf growth 48h inconclusive, AMA1-RON2 inh -3%, Cycloheximide cs -3 and SARS PLP yeast 14%.
`COc1ccc(C(=O)C2CCCN(Cc3cccn3-c3cccnc3)C2)cc1OC` (stereo not drawn) gave Shiga inhibitor -3, Pf growth 96h 39%, Pf growth 48h inconclusive, AMA1-RON2 inh -11%, Cycloheximide cs 3 and SARS PLP yeast 0%.
C=CCOC(=O)C1=C[C@H](c2cn(C(C)=O)c3ccccc23)[C@@H](CCCO)[C@H](OCC)O1 was read as Shiga inhibitor -2, Pf growth 96h 12µM*, Pf growth 48h inconclusive, AMA1-RON2 inh -4%, Cycloheximide cs -2 and SARS PLP yeast 0%.
For CCN(CC)CCOC(=O)C(O)(c1ccccc1)c1ccccc1 the results were Shiga inhibitor -6, Pf growth 96h -1%, Pf growth 48h 7%, AMA1-RON2 inh 11%, Cycloheximide cs -4 and SARS PLP yeast 3%.
CCOc1ccc(C/C(O)=C2\C(=O)CC(C)(C)CC2=NCC(=O)O)cc1OCC was read as Shiga inhibitor -1, Pf growth 96h 30%, Pf growth 48h 0%, AMA1-RON2 inh 5%, Cycloheximide cs -8 and SARS PLP yeast -1%.
For c1ccc(CNc2c3c(nc4ccccc24)CCC3)cc1 the results were Shiga inhibitor -4, Pf growth 96h -14%, Pf growth 48h inconclusive, AMA1-RON2 inh 0%, Cycloheximide cs -1 and SARS PLP yeast 0%.
Screening Cc1cc(C)n(-c2nc(-c3ccc(Cl)cc3)cs2)n1 returned Shiga inhibitor 5, Pf growth 48h 59%, AMA1-RON2 inh -1%, Cycloheximide cs 9 and SARS PLP yeast -6%.
For O=c1c2c3c(sc2nc2sc(C4CC4)nn12)CCCC3 the results were Shiga inhibitor 54, Pf growth 96h 45%, Pf growth 48h 65%, AMA1-RON2 inh -2%, Cycloheximide cs 33* and SARS PLP yeast -5%.
`CSc1ccccc1NC(=O)Nc1ccccc1` gave Shiga inhibitor 91*, Pf growth 96h 9%, Pf growth 48h 105%, AMA1-RON2 inh 5%, Cycloheximide cs 25* and SARS PLP yeast -17%.
Cc1ccc(NC(=O)N2CCC(C(=O)c3ccc(F)cc3)CC2)cc1 was read as Shiga inhibitor 13, Pf growth 96h -6%, Pf growth 48h -9%, AMA1-RON2 inh -2%, Cycloheximide cs 11 and SARS PLP yeast -3%.
Screening COCc1cc(C)nc(SCC(=O)Nc2cccc3cccnc23)c1C#N returned Shiga inhibitor -5, Pf growth 96h 12µM*, Pf growth 48h 15%, AMA1-RON2 inh 105%, Cycloheximide cs -3 and SARS PLP yeast -12%.
COc1cc(C2SCCS2)cc(Br)c1Oc1ncccc1[N+](=O)[O-] was read as Shiga inhibitor -8, Pf growth 96h inconclusive, Pf growth 48h -1%, AMA1-RON2 inh inconclusive, Cycloheximide cs 2 and SARS PLP yeast -1%.
`CC(=O)Nc1ccc2nc(NC(=O)c3cccnc3)sc2c1` gave Shiga inhibitor 46*, Pf growth 96h -3%, Pf growth 48h 68%, AMA1-RON2 inh -3%, Cycloheximide cs 27* and SARS PLP yeast -1%.
For COc1ccc2sc(NCc3ccccc3)nc2c1 the results were Shiga inhibitor 146*, Pf growth 96h 184%, Pf growth 48h 181%, AMA1-RON2 inh -6%, Cycloheximide cs 48* and SARS PLP yeast -10%.
Screening CC(c1ccco1)N(C(=O)Nc1ccc(Cl)cc1)c1ccccn1 (stereo not drawn) returned Shiga inhibitor 12, Pf growth 96h -4%, Pf growth 48h 10%, AMA1-RON2 inh -4%, Cycloheximide cs 11* and SARS PLP yeast -2%.
O=[N+]([O-])c1ccc(NCc2ccc3c(c2)OCO3)cc1 was read as Shiga inhibitor 46, Pf growth 96h inconclusive, Pf growth 48h 54%, AMA1-RON2 inh 5%, Cycloheximide cs 21* and SARS PLP yeast -2%.
For Cc1ccc(Cn2c(SCCN3CCCCC3)nc3c2c(=O)n(C)c(=O)n3C)cc1 the results were Shiga inhibitor -7, Pf growth 96h inconclusive, Pf growth 48h -17%, AMA1-RON2 inh 30%, Cycloheximide cs -3 and SARS PLP yeast 1%.
O=C(COc1ccccc1)Nc1nc2cc3c(cc2s1)OCCO3 was read as Shiga inhibitor 19, Pf growth 96h 75%, Pf growth 48h 33%, AMA1-RON2 inh -13%, Cycloheximide cs 28* and SARS PLP yeast 3%.
Cc1ccnc(NC(=O)CNC(=O)COc2ccccc2)c1 was read as Pf growth 96h 230%, Pf growth 48h 125%, AMA1-RON2 inh -6% and SARS PLP yeast 2%.
`Fc1ccc2nc(N3CCOCC3)sc2c1` gave Shiga inhibitor 107*, Pf growth 96h 105%, Pf growth 48h 79%, AMA1-RON2 inh -6%, Cycloheximide cs 35* and SARS PLP yeast -2%.
Screening O=C(Oc1ccc(N(Cc2cccs2)C2=NS(=O)(=O)c3ccccc32)cc1)c1ccccc1F returned Shiga inhibitor -6, Pf growth 48h -14%, AMA1-RON2 inh 1%, Cycloheximide cs -1 and SARS PLP yeast 2%.
Screening CCOC(=O)[C@]12CCC=C1N(Cc1cccc3ccccc13)C(=O)[C@H](CC(=O)N1CCN(C(=O)C3CC3)CC1)C2 returned AMA1-RON2 inh -13%.
For CSC(=NC#N)N1CCN(C(=NC#N)SC)CC1 the results were Shiga inhibitor 31, Pf growth 96h 2%, Pf growth 48h 9.3µM*, AMA1-RON2 inh 2%, Cycloheximide cs 5 and SARS PLP yeast 1%.
Screening COc1ccc(C(=O)Nc2nc3cc(OC)c(OC)cc3c(=O)[nH]2)cc1 returned Shiga inhibitor 18, Pf growth 96h -3%, Pf growth 48h -5%, AMA1-RON2 inh -8%, Cycloheximide cs -3 and SARS PLP yeast -2%.
Screening CCCC/C=C/[C@H](c1ccccc1)[C@H](CO)Cc1ccccc1 returned Shiga inhibitor 40 and Cycloheximide cs 5.
Screening O=C(Cn1cc(COc2ccc(Cl)c(Cl)c2)nn1)NS(=O)(=O)c1ccccc1C(F)(F)F returned AMA1-RON2 inh 3%.
CN1CCN(S(=O)(=O)c2cc([N+](=O)[O-])ccc2Cl)CC1 was read as Shiga inhibitor -4, Pf growth 96h -23%, Pf growth 48h -6%, AMA1-RON2 inh -2%, Cycloheximide cs -2 and SARS PLP yeast 0%.
Screening Fc1ccccc1NC(=S)Nc1cccc2cnccc12 returned Shiga inhibitor -9, Pf growth 96h 36%, Pf growth 48h -20%, AMA1-RON2 inh 6%, Cycloheximide cs 13 and SARS PLP yeast -2%.
Screening Oc1ccc(Cl)cc1C1C=C(c2ccc3c(c2)OCO3)NC(c2cc(Br)ccc2F)N1 (stereo not drawn) returned Shiga inhibitor 83* and Cycloheximide cs 31*.
CC(C)Cc1nc(N2CCOCC2)c(C#N)c2c1COC(C)(C)C2 was read as Shiga inhibitor -11, Pf growth 48h 10µM*, AMA1-RON2 inh 1%, Cycloheximide cs -1 and SARS PLP yeast -2%.
